From PubChem BioAssay (EPA / NIEHS) come the findings set out here.

SMILES strings stand for the structures. Inconclusive results are not listed. Active and inactive are the calls of the source. How the source made its calls: active means hit-call score of the fitted dose curve at least 0.9, where 1 is the maximum; inconclusive means response in the unintended direction; inactive means score below 0.9.

Sequence of human IkappaB Kinase alpha (IKKa), CHUK (gene 1147) (O15111 whole entry, looked up): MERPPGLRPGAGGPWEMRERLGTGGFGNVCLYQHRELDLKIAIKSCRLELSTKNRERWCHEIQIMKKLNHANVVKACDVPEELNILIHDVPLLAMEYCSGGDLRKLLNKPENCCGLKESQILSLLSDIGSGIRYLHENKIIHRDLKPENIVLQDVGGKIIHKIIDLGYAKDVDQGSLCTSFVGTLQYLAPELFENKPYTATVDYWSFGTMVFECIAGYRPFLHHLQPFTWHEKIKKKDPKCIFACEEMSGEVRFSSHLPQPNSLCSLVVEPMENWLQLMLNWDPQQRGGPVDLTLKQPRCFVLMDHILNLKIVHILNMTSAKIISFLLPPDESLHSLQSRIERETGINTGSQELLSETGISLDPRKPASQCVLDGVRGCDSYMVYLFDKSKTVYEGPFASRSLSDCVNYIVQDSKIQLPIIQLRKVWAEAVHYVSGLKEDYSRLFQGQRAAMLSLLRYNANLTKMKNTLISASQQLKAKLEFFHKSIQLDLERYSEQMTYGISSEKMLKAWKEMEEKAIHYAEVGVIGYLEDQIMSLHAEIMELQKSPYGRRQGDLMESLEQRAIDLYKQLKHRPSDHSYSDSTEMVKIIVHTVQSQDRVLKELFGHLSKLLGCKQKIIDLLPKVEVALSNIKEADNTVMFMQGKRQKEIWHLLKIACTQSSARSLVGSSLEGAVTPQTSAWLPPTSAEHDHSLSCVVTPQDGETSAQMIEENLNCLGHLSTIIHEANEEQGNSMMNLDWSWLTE
Sequence of Protein deacetylase HDAC6 (Homo sapiens) (Q9UBN7 whole entry, looked up): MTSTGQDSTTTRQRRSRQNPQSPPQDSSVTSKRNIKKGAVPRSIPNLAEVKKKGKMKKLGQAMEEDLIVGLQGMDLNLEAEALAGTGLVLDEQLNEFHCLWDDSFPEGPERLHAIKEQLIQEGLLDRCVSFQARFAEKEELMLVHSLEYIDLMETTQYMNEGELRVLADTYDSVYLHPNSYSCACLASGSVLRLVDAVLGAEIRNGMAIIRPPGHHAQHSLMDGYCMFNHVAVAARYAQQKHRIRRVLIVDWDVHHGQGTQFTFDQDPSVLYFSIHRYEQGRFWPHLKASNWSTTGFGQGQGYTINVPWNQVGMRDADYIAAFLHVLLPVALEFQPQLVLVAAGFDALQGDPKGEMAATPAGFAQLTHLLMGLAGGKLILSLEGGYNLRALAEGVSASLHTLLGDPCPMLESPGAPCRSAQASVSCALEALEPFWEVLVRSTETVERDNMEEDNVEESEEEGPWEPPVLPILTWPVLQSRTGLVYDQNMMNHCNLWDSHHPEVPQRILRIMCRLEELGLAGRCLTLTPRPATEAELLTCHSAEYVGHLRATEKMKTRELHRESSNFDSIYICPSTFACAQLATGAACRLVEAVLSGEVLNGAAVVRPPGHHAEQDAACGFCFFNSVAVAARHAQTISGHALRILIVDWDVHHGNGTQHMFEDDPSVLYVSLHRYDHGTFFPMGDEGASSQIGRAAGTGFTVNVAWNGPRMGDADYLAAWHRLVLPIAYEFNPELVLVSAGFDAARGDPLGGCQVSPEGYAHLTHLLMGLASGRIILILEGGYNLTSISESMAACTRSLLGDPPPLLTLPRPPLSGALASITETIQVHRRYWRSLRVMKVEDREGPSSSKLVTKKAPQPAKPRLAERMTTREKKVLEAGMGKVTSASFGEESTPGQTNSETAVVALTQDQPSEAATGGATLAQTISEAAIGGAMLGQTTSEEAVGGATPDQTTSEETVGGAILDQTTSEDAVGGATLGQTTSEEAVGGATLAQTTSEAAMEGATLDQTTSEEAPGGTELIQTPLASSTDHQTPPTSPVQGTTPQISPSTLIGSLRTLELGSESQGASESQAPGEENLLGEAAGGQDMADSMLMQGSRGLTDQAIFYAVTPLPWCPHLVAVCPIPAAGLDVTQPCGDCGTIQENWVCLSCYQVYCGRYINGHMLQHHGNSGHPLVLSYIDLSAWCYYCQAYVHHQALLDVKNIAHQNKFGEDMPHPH
Sequence of human Mitogen-Activated Protein Kinase 1 (MAPK 1), MAPK1 (gene 5594) (P28482 whole entry, looked up): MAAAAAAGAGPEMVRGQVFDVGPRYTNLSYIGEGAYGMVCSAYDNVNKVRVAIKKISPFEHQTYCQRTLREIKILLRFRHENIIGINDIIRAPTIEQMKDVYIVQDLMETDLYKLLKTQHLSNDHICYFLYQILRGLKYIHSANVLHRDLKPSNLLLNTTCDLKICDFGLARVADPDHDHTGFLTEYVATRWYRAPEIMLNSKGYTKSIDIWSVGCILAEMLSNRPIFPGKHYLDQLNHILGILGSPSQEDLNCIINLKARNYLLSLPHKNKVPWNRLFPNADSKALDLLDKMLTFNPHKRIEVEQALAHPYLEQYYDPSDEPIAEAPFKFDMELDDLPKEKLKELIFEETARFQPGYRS

For one test, the target named is Protein deacetylase HDAC6 (Homo sapiens) (UniProt Q9UBN7). The test can be described thus: NVS_ENZ_hHDAC6: NovaScreen (NVS) Enzymatic Assay for human Histone Deacetylase 6 (HDAC6) (AID 2283164). The procedure, abridged:
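Concentration-response runs up to 50 uM followed a duplicate 25 uM single-point screen. Deacetylase activity of recombinant human HDAC6 read by fluorescence after 1 h, with mobility-shift separation of substrate and product; DMSO as baseline.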
For `O=c1[nH]cnc2c1ncn2[C@H]1CC[C@@H](CO)O1`, the call was inactive.
The AC50 is the concentration at which the activity in the assay is half-maximal. As for `Cc1ncc([C@@H](CCCCCCc2ccc3c(n2)NCCC3)CC(=O)O)cn1`, the AC50 is 14.9 µM (active).
`CCCC(CCC)C(=O)O`: the molecule was called inactive.
For the molecule `NCCO`, the molecule was classed as inactive.
On to `CCCCCCCCCCCCc1ccccc1`, for which the molecule was classed as inactive.

The next test deals with human IkappaB Kinase alpha (IKKa), CHUK (gene 1147) (UniProt O15111). In words: NVS_ENZ_hIKKa: NovaScreen (NVS) Enzymatic Assay for human IkappaB Kinase alpha (IKKa) (AID 2283167). The procedure, abridged:
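Compounds first run in duplicate at 25 uM, those meeting threshold (e.g. 30% inhibition) retested to maximum 50 uM. Enzyme activity of recombinant IKKa measured by fluorescence with electrophoretic mobility shift separation, 1 hour post-dosing, DMSO baseline.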
For the molecule `O=c1[nH]cnc2c1ncn2[C@H]1CC[C@@H](CO)O1`, the call was inactive.
Take `CCCC(CCC)C(=O)O`: the call was inactive.
Consider `CCc1c(C(=O)NN2CCCCC2)nn(-c2ccc(Cl)cc2Cl)c1-c1ccc(Br)cc1`, for which the outcome was inactive.
With `O=C(OCCOCCOC(=O)c1ccccc1)c1ccccc1`, the molecule was called inactive.

For a further test, the target named is human Mitogen-Activated Protein Kinase 1 (MAPK 1), MAPK1 (gene 5594) (UniProt P28482). In words: NVS_ENZ_hMAPK1: NovaScreen (NVS) Enzymatic Assay for human Mitogen-Activated Protein Kinase 1 (MAPK 1) (AID 2283175). The procedure, abridged:
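Cell-free recombinant human MAPK1 enzymatic assay, fluorescence/electrophoretic mobility shift read at 1 h; loss of signal vs DMSO. Primary screen in duplicate at 25 uM; actives (e.g. ≥30% inhibition) run as concentration-response up to 50 uM.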
As to `Cc1ncc([C@@H](CCCCCCc2ccc3c(n2)NCCC3)CC(=O)O)cn1`, the molecule was classed as inactive.
In the case of `CCc1c(C(=O)NN2CCCCC2)nn(-c2ccc(Cl)cc2Cl)c1-c1ccc(Br)cc1`, the result was inactive.
As to `NCCO`, the molecule was classed as inactive.
Turning to `COc1ccc(OC(F)(F)F)cc1CN[C@H]1CCCN[C@H]1c1ccccc1`, the molecule was called inactive.
